Laboratory results published in PubChem BioAssay AID1159580 (chemical genetic matrix, 2015).
Hit rate of the full screen: of about 5,500 compounds, about 2,000 (36%) were called active. Inconclusive results (about 18%) are left out. Cut-off read from the data, not from the text of the source: active = normalized growth mostly below about 0.91 (no sharp cut-off); inconclusive = no clear call, values can overlap the other calls; inactive = mostly above about 0.92. The list shows a part of the results.

Test: chemical genetic growth profiling, strain panel (AID 1159580);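 note: tested at 20 µM; growth read once vehicle control cultures reached saturation at 30 °C; 1 = growth at the plate median or of vehicle wells; lower values mean less growth of the strain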
Conditions: growth OD

Measured: normalized growth

NC(=O)c1cc([N+](=O)[O-])cc([N+](=O)[O-])c1
inactive: S. cerevisiae deletion strains, locus YJR075W, strain HOC1, hits give low values 1 | S. cerevisiae deletion strains, locus YKL009W, strain mrt4, hits give low values 0.985 | S. cerevisiae deletion strains, locus YKL068W, hits give low values 1 | S. cerevisiae deletion strains, locus YKL085W, strain MDH1 (second series), hits give low values 0.999 | S. cerevisiae deletion strains, locus YKL085W, strain MDH1, hits give low values 0.999 | S. cerevisiae deletion strains, locus YKL160W, strain elf1, hits give low values 1.01 | S. cerevisiae deletion strains, locus YKL190W, strain CNB1, hits give low values 1.01 | S. cerevisiae deletion strains, locus YKR001C, strain vps1, hits give low values 0.997 | S. cerevisiae deletion strains, locus YKR026C, strain gcn3, hits give low values 1.02 | S. cerevisiae deletion strains, locus YKR091W, strain srl3, hits give low values 1.02 | S. cerevisiae deletion strains, locus YLL001W, strain dnm1, hits give low values 1.06 | S. cerevisiae deletion strains, locus YLL026W, hits give low values 1.01 | S. cerevisiae deletion strains, locus YLL041C, strain sdh2, hits give low values 1 | S. cerevisiae deletion strains, locus YLR027C, strain aat2, hits give low values 0.989 | S. cerevisiae deletion strains, locus YLR039C, strain RIC1, hits give low values 1.24 | S. cerevisiae deletion strains, locus YLR058C, strain SHM2, hits give low values 1.01 | S. cerevisiae deletion strains, locus YLR102C, strain apc9, hits give low values 1 | S. cerevisiae deletion strains, locus YLR113W, strain HOG1, hits give low values 0.988 | S. cerevisiae deletion strains, locus YLR221C, strain rsa3, hits give low values 1.02 | S. cerevisiae deletion strains, locus YLR258W, strain gsy2, hits give low values 1 | S. cerevisiae deletion strains, locus YLR262C, strain YPT6 (second series), hits give low values 1.11 | S. cerevisiae deletion strains, locus YLR262C, strain YPT6, hits give low values 1.2 | S. cerevisiae deletion strains, locus YLR268W, strain sec22, hits give low values 0.963 | S. cerevisiae deletion strains, locus YLR320W, strain mms22, hits give low values 1.01 | S. cerevisiae deletion strains, locus YLR330W, strain CHS5, hits give low values 1.02 | S. cerevisiae deletion strains, locus YLR342W, strain FKS1 (second series), hits give low values 1.02 | S. cerevisiae deletion strains, locus YLR342W, strain FKS1, hits give low values 1.02 | S. cerevisiae deletion strains, locus YLR357W, strain rsc2, hits give low values 1 | S. cerevisiae deletion strains, locus YLR370C, strain arc18, hits give low values 1.02 | S. cerevisiae deletion strains, locus YLR371W, strain rom2, hits give low values 0.998 | S. cerevisiae deletion strains, locus YLR384C, strain iki3, hits give low values 1.02 | S. cerevisiae deletion strains, locus YLR418C, strain cdc73, hits give low values 0.861 | S. cerevisiae deletion strains, locus YML016C, strain PPZ1, hits give low values 1.03 | S. cerevisiae deletion strains, locus YML032C, strain rad52, hits give low values 0.974 | S. cerevisiae deletion strains, locus YML120C, strain ndi1, hits give low values 1.02 | S. cerevisiae deletion strains, locus YML124C, strain tub3, hits give low values 0.998 | S. cerevisiae deletion strains, locus YMR058W, strain fet3, hits give low values 0.955 | S. cerevisiae deletion strains, locus YMR078C, strain ctf18, hits give low values 0.999 | S. cerevisiae deletion strains, locus YMR125W, strain sto1, hits give low values 1.01 | S. cerevisiae deletion strains, locus YMR129W, hits give low values 1.02 | S. cerevisiae deletion strains, locus YMR205C, strain PFK2, hits give low values 1.04 | S. cerevisiae deletion strains, locus YMR223W, strain ubp8, hits give low values 0.979 | S. cerevisiae deletion strains, locus YMR231W, strain pep5, hits give low values 1.01 | S. cerevisiae deletion strains, locus YMR307W, strain GAS1, hits give low values 0.972 | S. cerevisiae deletion strains, locus YNL067W, strain RPL9B, hits give low values 0.999 | S. cerevisiae deletion strains, locus YNL071W, strain lat1, hits give low values 0.998 | S. cerevisiae deletion strains, locus YNL128W, strain TEP1, hits give low values 0.982 | S. cerevisiae deletion strains, locus YNL183C, strain NPR1, hits give low values 0.935 | S. cerevisiae deletion strains, locus YNL209W, strain ssb2, hits give low values 1.01 | S. cerevisiae deletion strains, locus YNL233W, strain BNI4, hits give low values 1.01 | S. cerevisiae deletion strains, locus YNL250W, strain rad50, hits give low values 1.01 | S. cerevisiae deletion strains, locus YNL271C, strain bni1, hits give low values 0.974 | S. cerevisiae deletion strains, locus YNL298W, strain CLA4, hits give low values 0.983 | S. cerevisiae deletion strains, locus YNL307C, strain MCK1, hits give low values 0.979 | S. cerevisiae deletion strains, locus YNL322C, strain KRE1 (second series), hits give low values 1.04 | S. cerevisiae deletion strains, locus YNL322C, strain KRE1, hits give low values 1.02 | S. cerevisiae deletion strains, locus YNR049C, strain mso1, hits give low values 1.01 | S. cerevisiae deletion strains, locus YNR052C, strain pop2, hits give low values 0.985 | S. cerevisiae deletion strains, locus YOL006C, strain TOP1, hits give low values 0.927 | S. cerevisiae deletion strains, locus YOL012C, strain htz1 0.763 | S. cerevisiae deletion strains, locus YOL147C, strain pex11, hits give low values 0.998 | S. cerevisiae deletion strains, locus YOR001W, strain rrp6, hits give low values 0.984 | S. cerevisiae deletion strains, locus YOR061W, strain CKA2, hits give low values 1.01 | S. cerevisiae deletion strains, locus YOR069W, strain VPS5, hits give low values 1.01 | S. cerevisiae deletion strains, locus YOR070C, strain gyp1, hits give low values 1 | S. cerevisiae deletion strains, locus YOR080W, strain dia2, hits give low values 1.02 | S. cerevisiae deletion strains, locus YOR083W, strain WHI5, hits give low values 1.02 | S. cerevisiae deletion strains, locus YOR106W, strain vam3, hits give low values 1 | S. cerevisiae deletion strains, locus YOR136W, strain idh2, hits give low values 0.993 | S. cerevisiae deletion strains, locus YOR144C, strain elg1, hits give low values 0.998 | S. cerevisiae deletion strains, locus YOR184W, strain ser1, hits give low values 0.976 | S. cerevisiae deletion strains, locus YOR231W, strain MKK1, hits give low values 0.963 | S. cerevisiae deletion strains, locus YOR265W, strain rbl2, hits give low values 1 | S. cerevisiae deletion strains, locus YOR270C, strain vph1, hits give low values 1.02 | S. cerevisiae deletion strains, locus YOR290C, strain snf2, hits give low values 1.01 | S. cerevisiae deletion strains, locus YOR316C, strain cot1, hits give low values 0.995 | S. cerevisiae deletion strains, locus YPL051W, strain arl3, hits give low values 0.97 | S. cerevisiae deletion strains, locus YPL055C, strain LGE1, hits give low values 0.96 | S. cerevisiae deletion strains, locus YPL078C, strain atp4, hits give low values 1.01 | S. cerevisiae deletion strains, locus YPL106C, strain sse1, hits give low values 1.02 | S. cerevisiae deletion strains, locus YPL240C, strain hsp82, hits give low values 1.01 | S. cerevisiae deletion strains, locus YPL241C, strain CIN2, hits give low values 1.03 | S. cerevisiae deletion strains, locus YPL256C, strain CLN2, hits give low values 0.965 | S. cerevisiae deletion strains, locus YPR119W, strain clb2, hits give low values 1 | S. cerevisiae deletion strains, locus YPR141C, strain kar3, hits give low values 1 | S. cerevisiae deletion strains, locus YPR163C, strain tif3, hits give low values 0.995 | S. cerevisiae deletion strains, locus YPR167C, strain met16, hits give low values 0.992 | S. cerevisiae deletion strains, strain wtn01, hits give low values 0.98 | S. cerevisiae strains, strain wild type, hits give low values 1.01
active: S. cerevisiae deletion strains, locus YNL248C, strain rpa49, hits give low values 0.879
